# Assay results taken from the antibiotic and cytotoxicity screens of Wong et al. (2023).
# Screen size: about 39,000 compounds; about 3,300 (8.5%) were called active. The sample holds actives, similar compounds and a random draw of the others, so the mix is not that of the screen.
# System: HepG2
# Experiment: cytotoxicity call (relative viability < 0.9)
# Conditions: 10 µM
row,Compound,cytotoxicity call
1,COc1ccc2c3c(n(c2c1)C)[C@H](CO)N(C[C@]13CCN(CC1)C(=O)c1ccccc1F)C(=O)Nc1ccc(cc1)F,inactive
2,Cc1n[nH]c(N/N=C/c2ccccn2)nc1=O,active
3,C[C@@H]1CN([C@@H](C)CO)C(=O)c2cccc(NC(=O)c3ccncc3)c2O[C@H]1CN(C)Cc1ccc2c(c1)OCO2,inactive
4,NCCC[C@@H](N)CC(=O)NC[C@H]1NC(=O)[C@@H](CO)NC(=O)[C@@H](N)CNC(=O)[C@H]([C@H]2CCN=C(N)N2)NC(=O)C(C=NC(N)=O)NC1=O (some centres not stated),inactive
5,CC(C)NC(=O)N[C@@H]1CC[C@@H](CCN)O[C@@H]1CO,inactive
6,C[C@H]1CN([C@@H](C)CO)C(=O)Cc2cc(NC(=O)Nc3ccccc3)ccc2O[C@H]1CN(C)Cc1ccc(C(F)(F)F)cc1,active
7,C[C@H](CO)N1C[C@H](C)[C@@H](CN(C)Cc2ccc(Cl)c(Cl)c2)OCCCC[C@H](C)Oc2ccc(NC(=O)c3ccccc3)cc2C1=O,inactive
8,CCCCN1CC=C[C@@]23O[C@@H]4C=CCCOC(=O)[C@@H]4[C@H]2C(=O)N([C@@H](C)CO)[C@@H]3C1=O,inactive
9,COc1ccc([C@@H](N)c2ccncc2)cc1,inactive
10,CC(C)C[C@H](NP(=O)(O)O[C@H]1O[C@@H](C)[C@@H](O)[C@@H](O)[C@@H]1O)C(=O)N[C@H](Cc1c[nH]c2ccccc12)C(=O)O,inactive
11,CN(C)CC[C@H](CSc1ccccc1)Nc1ccc(S(=O)(=O)NC(=O)c2ccc(N3CCN(Cc4ccccc4-c4ccc(Cl)cc4)CC3)cc2)cc1[N+](=O)[O-],inactive
12,CNC[C@H]1OCCCC[C@@H](C)Oc2ccc(NC(=O)Nc3cccc4ccccc34)cc2C(=O)N([C@H](C)CO)C[C@H]1C,inactive
13,CNC[C@@H]1OCCCC[C@@H](C)Oc2ccc(NS(=O)(=O)c3cn(C)cn3)cc2C(=O)N([C@@H](C)CO)C[C@@H]1C,inactive
14,CCCNC(=O)N1C[C@H]2[C@@H](c3ccccc31)[C@H](CO)N2C(=O)CN1CCOCC1,inactive
15,CC(C)NC(=O)N[C@@H]1C=C[C@@H](CC(=O)O)O[C@H]1CO,inactive
16,COc1ccc(S(=O)(=O)Nc2cccc3c2O[C@@H](CN(C)C(=O)NC(C)C)[C@H](C)CN([C@@H](C)CO)C3=O)cc1,inactive
17,Cc1cc(O)c(-c2ccc([C@@H](C)CN)cc2)c2c1[nH]c(=O)c1sccc12,active
18,C[C@@H]1CN([C@H](C)CO)C(=O)c2cccc(NC(=O)Nc3ccc4c(c3)OCO4)c2O[C@@H]1CN(C)Cc1ccc(C(=O)Nc2ccccc2N)cc1,inactive
19,NNC(=O)CN1CCCc2ccccc21,inactive

row,Compound,cytotoxicity call
1,C[C@H](CO)N1C[C@H](C)[C@H](CN(C)C(=O)Nc2ccccc2)Oc2ccc(NC(=O)CCCN(C)C)cc2C1=O,inactive
2,Cc1ccc(S(=O)(=O)Nc2ccc3c(c2)C(=O)N([C@H](C)CO)C[C@H](C)[C@@H](CN(C)C(=O)Nc2ccc(C(F)(F)F)cc2)OCCCC[C@H](C)O3)cc1,inactive
3,COc1ccc(OC)c(S(=O)(=O)N2[C@@H]3CC[C@@H](C3)[C@H]2c2nc3cccc(OCc4ccc(F)cc4)c3[nH]2)c1,inactive
4,CN(CC(=O)Nc1cccc(S(=O)(=O)N2CCOCC2)c1)CC(=O)Nc1ccc(Cl)c(C(F)(F)F)c1,inactive
5,COc1ccc(NC(=O)Nc2cccc3c2O[C@@H](CN(C)Cc2ccc(-c4ccccc4)cc2)[C@H](C)CN([C@@H](C)CO)C3=O)cc1,inactive
6,C[C@H]1[C@H]([Si](C)(C)F)[C@@H](CCO)O[C@]12C(=O)N(Cc1ccccc1)c1ccc(N3C(=O)c4ccccc4Oc4ccccc43)cc12,inactive
7,CCN(CC)CCOc1ccc(Nc2ncc3cc(-c4c(Cl)cccc4Cl)c(=O)n(C)c3n2)cc1,active
8,N=C(N)NCCCCNC(=N)N,active
9,Cc1noc(C)c1NC(=O)N(C)C[C@H]1Oc2ccc(NC(=O)c3ccncc3)cc2C(=O)N([C@H](C)CO)C[C@@H]1C,active
10,CC(C)NC(=O)N(C)C[C@@H]1Oc2c(NC(=O)C3CCOCC3)cccc2C(=O)N([C@H](C)CO)C[C@@H]1C,inactive
11,C[C@H](CO)N1C[C@H](C)[C@@H](CN(C)S(=O)(=O)c2cccs2)Oc2ccc(NC(=O)Cn3cnnn3)cc2CC1=O,inactive
12,Cc1ccc(N(c2ccc(C)cc2)c2cccnc2)cc1,inactive
13,C[C@@H]1CN([C@@H](C)CO)S(=O)(=O)c2ccc(Br)cc2O[C@H]1CN(C)C(=O)C1CCCCC1,inactive
14,O=C(Nc1ccc2c(c1)[C@@H]1C[C@H](CC(=O)N3CCc4ccccc4C3)O[C@H](CO)[C@@H]1O2)C1CCOCC1,inactive
15,C[C@H](CO)N1C[C@H](C)[C@H](CN(C)Cc2ccc(Oc3ccccc3)cc2)Oc2ccc(NC(=O)Nc3ccc(C(F)(F)F)cc3)cc2CC1=O,active
16,C[C@@H]1CN([C@@H](C)CO)C(=O)c2cc(NC(=O)Nc3ccccc3)ccc2O[C@@H](C)CCCCO[C@H]1CN(C)C(=O)Nc1ccc(C(F)(F)F)cc1,inactive
17,CCO[C@@H]1OC(C(=O)N2CCCCCCC2)=C[C@H](c2coc3ccccc3c2=O)[C@H]1CCCOC(=O)NCCCCCC(=O)NO,inactive
18,C[C@H](CO)N1C[C@H](C)[C@@H](CN(C)Cc2ccc(Oc3ccccc3)cc2)Oc2ccc(NC(=O)C3CCCCC3)cc2CC1=O,inactive
19,CCCSc1nc(N[C@@H]2C[C@H]2c2ccc(F)c(F)c2)c2nnn([C@@H]3C[C@H](OCCO)[C@@H](O)[C@H]3O)c2n1,inactive

row,Compound,cytotoxicity call
1,C[C@@H]1CCCCO[C@@H](CN(C)Cc2ccccc2)[C@@H](C)CN([C@@H](C)CO)C(=O)c2cc(NS(=O)(=O)c3ccc(Cl)cc3)ccc2O1,inactive
2,CCN(CC)CCCC(C)Nc1ccnc2cc(Cl)ccc12.O=P(O)(O)O.O=P(O)(O)O (configuration not stated),active
3,Clc1ccc(CSC(Cn2ccnc2)c2ccc(Cl)cc2Cl)cc1.O=[N+]([O-])O (configuration not stated),active
4,C[C@@H]1CCCCO[C@@H](CN(C)C(=O)Nc2ccc(F)cc2)[C@@H](C)CN([C@H](C)CO)C(=O)c2cc(NC(=O)Cc3ccccc3)ccc2O1,inactive
5,CC(C)NC(=O)N(C)C[C@@H]1Oc2ccc(NC(=O)CCC(F)(F)F)cc2CC(=O)N([C@@H](C)CO)C[C@H]1C,inactive
6,C[C@@H]1O[C@@H](O[C@@H]2[C@@H](O)[C@@H](O[C@@H]3O[C@@H](CO)[C@H](O)[C@H]3O)[C@H](OC(=O)[C@]34CCC(C)(C)C[C@H]3C3=CC[C@H]5[C@@]6(C)C[C@H](O)[C@H](O[C@@H]7O[C@@H](C)[C@H](O)[C@@H](O[C@@H]8OC[C@@H](O)[C@H](O)[C@H]8O[C@@H]8O[C@H](CO)[C@@H](O)[C@H](O)[C@H]8O)[C@H]7O)[C@@](C)(CO)[C@@H]6CC[C@@]5(C)[C@]3(C)C[C@H]4O)O[C@H]2C)[C@H](O)[C@H](O)[C@H]1O,active
7,C[C@@H]1CN([C@H](C)CO)C(=O)c2cc(NS(=O)(=O)c3cn(C)cn3)ccc2O[C@@H](C)CCCCO[C@@H]1CN(C)S(=O)(=O)c1ccccc1,inactive
8,CCCNC(=O)N1C[C@@H](O)COC[C@H]2O[C@H](CC(=O)N3CCOCC3)CC[C@@H]21,inactive
9,C[C@@H]1CCCCO[C@H](CN(C)Cc2ccc3c(c2)OCO3)[C@H](C)CN([C@H](C)CO)C(=O)c2cc(NS(=O)(=O)c3ccccc3)ccc2O1,inactive
10,Cc1noc(C)c1NC(=O)Nc1ccc2c(c1)C(=O)N([C@@H](C)CO)C[C@@H](C)[C@H](CN(C)Cc1ccccc1)OCCCC[C@H](C)O2,inactive
11,COc1ccc(S(=O)(=O)N(C)C[C@@H]2Oc3ccc(NS(=O)(=O)c4c(C)noc4C)cc3C(=O)N([C@@H](C)CO)C[C@@H]2C)cc1,inactive
12,C[C@H](CO)N1C[C@H](C)[C@@H](CN(C)C(=O)Nc2ccccc2)Oc2cc(Br)ccc2S1(=O)=O,inactive
13,C[C@H](CO)N1C[C@H](C)[C@@H](CN(C)CC2CC2)OCCCC[C@H](C)Oc2ccc(NC(=O)Nc3ccc(C(F)(F)F)cc3)cc2C1=O,inactive
14,C=CC1CN2CCC1CC2C(O)c1ccnc2ccc(OC)cc12 (configuration not stated),inactive
15,C[C@H]1CN([C@@H](C)CO)C(=O)c2cccc(NC(=O)Nc3ccccc3)c2O[C@@H]1CN(C)Cc1ccc(Oc2ccccc2)cc1,inactive
16,C[C@H]1CN([C@@H](C)CO)C(=O)c2cc(NC(=O)C3CCCCC3)ccc2O[C@@H]1CN(C)Cc1ccc(Oc2ccccc2)cc1,inactive
17,C[C@H](CO)N1C[C@H](C)[C@@H](CN(C)S(=O)(=O)c2ccc(F)cc2)OCCCC[C@H](C)Oc2ccc(NC(=O)Nc3ccc(F)cc3)cc2C1=O,inactive
18,COc1ccc(S(=O)(=O)Nc2ccc3c(c2)C(=O)N([C@H](C)CO)C[C@H](C)[C@H](CN(C)Cc2ccc(C(F)(F)F)cc2)OCCCC[C@@H](C)O3)cc1,active
19,CCS(=O)(=O)Nc1ccc2c(c1)C(=O)N(C)[C@@H]1CC[C@H](CC(=O)N[C@H]3CCN(Cc4ccccc4)C3)O[C@H]1CO2,inactive
